Screening results deposited in PubChem by National Center for Advancing Translational Sciences (NCATS).
NS1 inh: qHTS Assay for Inhibitors of Influenza NS1 Protein Function. Potency, µM (highest dose often 46.1 µM), without a hit: at the highest dose activity, positive = more growth. 270,000 compounds, 0.4% hits. AID 2326, 2010; calls by dose curve; also: potency is read from the fitted curve at half-maximal effect; actives are rising curves; nearly all actives have a fitted effect of over 50% in size
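Growth recovery, yeast-based: influenza A NS1 expressed in S. cerevisiae causes slow growth, and suppressors are detected by OD600. The parent strain without NS1 is used as positive control.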
Shiga toxin inh: A qHTS for Small Molecule Inhibitors of Shiga Toxin | 290,000 compounds, 9.2% hits | Vero cells, Shiga toxin protein synthesis inhibition reporter | inhibition, % at 38.7 µM; in the data active = inhibition mostly above about 28%, no sharp cut-off; inactive = mostly below about 43%; also: 0% is about no effect
FBPA Giardia inh: qHTS Assay for Inhibitors of Fructose-1,6-bisphosphate Aldolase from Giardia Lamblia; A8B2U2; purified Giardia FBPA; Potency, µM (titrated, usually from 59.6 µM), for inactives: at the highest dose activity, negative = inhibition, hits mostly inhibitors; 290,000 compounds, 0.71% hits; AID 2451, 2010; also: potency is read from the fitted curve at half-maximal effect; % is scaled to controls: 0 for no effect and ±100 for the full control effect; nearly all actives have a fitted effect of over 55% in size
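40 nM FBPA preincubated 10 min at RT with compound (up to 57.5 uM final), then substrate plus GAPDH/TPI/NAD/arsenate coupling and diaphorase/resazurin added. Fluorescence read after 20 min at RT, 525/598 nm.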
CHX counter: Cycloheximide Counterscreen for Small Molecule Inhibitors of Shiga Toxin. cell reporter, cycloheximide protein synthesis inhibition counterscreen. max response, %. 300,000 compounds, 12% hits. AID 2314, 2010; in the data active = max response mostly above about 13%, no sharp cut-off; inactive = mostly below about 14%; also: read at 38.3 µM for the half of the compounds with a filed dose; 0% is about no effect
LmPK inhibitor: qHTS Assay for Inhibitors of Leishmania Mexicana Pyruvate Kinase (LmPK) | Q27686 | purified LmPK, Kinase-Glo ATP luminescence, 1 h | Potency, µM (doses to about 57.5 µM), without a hit: top-dose activity change, negative = inhibition, actives largely listed as inhibitors | 290,000 compounds, 0.37% hits; also: potency is read from the fitted curve at half-maximal effect; % is scaled to controls: 0 for no effect and ±100 for the full control effect
Target sequence (Q27686 whole entry, looked up): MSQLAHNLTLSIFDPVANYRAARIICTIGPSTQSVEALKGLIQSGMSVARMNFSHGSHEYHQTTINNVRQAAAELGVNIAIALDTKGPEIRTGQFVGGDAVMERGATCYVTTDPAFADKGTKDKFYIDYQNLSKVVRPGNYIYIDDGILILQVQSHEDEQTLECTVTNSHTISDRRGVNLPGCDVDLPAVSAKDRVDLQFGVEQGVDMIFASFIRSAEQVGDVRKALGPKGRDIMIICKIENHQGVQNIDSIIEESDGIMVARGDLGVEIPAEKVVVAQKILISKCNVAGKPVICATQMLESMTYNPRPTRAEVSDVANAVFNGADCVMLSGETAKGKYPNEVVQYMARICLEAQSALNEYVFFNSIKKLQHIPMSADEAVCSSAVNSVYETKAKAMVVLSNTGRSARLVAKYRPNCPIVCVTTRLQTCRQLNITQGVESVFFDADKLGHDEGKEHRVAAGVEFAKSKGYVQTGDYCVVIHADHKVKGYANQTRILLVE
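Purified LmPK (0.1 nM) with 0.5 mM PEP and 0.1 mM ADP in imidazole buffer pH 7.2 with MgCl2/KCl, 1 h at room temperature. ATP formed was read by luciferase luminescence and normalized to no-enzyme and uninhibited controls.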
Flu NS1 inh: Assay for Inhibitors of Influenza NS1 Protein Function: Hit Validation | shares compounds with NS1 inh | influenza NS1 function cell assay, 15-point titration | 1,400 tested, under 10 active | AID 492980, 2010 | activity change, negative = inhibition, % at 32.9 µM; calls by dose curve; also: 0% is about no effect
PR8 titer: Assay for Inhibitors of Influenza NS1 Protein Function: Influenza virus replication assay in MDCK cells infected with virus A/PR/8/34 | shares compounds with NS1 inh | MDCK infected influenza A/PR/8/34, virus titer TCID50; hits give low values | virus titer (log TCID50), log10 TCID50 at 5 µM | 95 compounds, 30% hits | AID 504647, 2011; call rule not given here
* hit, by the source's call; i = inactive; ? = inconclusive; / = no result shown; + = active, no number; [ ] = another dose, or the depositor's remark. The list is not random: actives were taken first. Their share in the collection is about 14%. Unless noted, calls follow the shape of the dose curve; as a rule, active = well fitted curve in the direction sought with a large enough effect; inconclusive = small, poorly fitted or top-dose-only effect, or another doubt; inactive = no such curve, though single readings can be large; an effect the other way counts as inactive or inconclusive.

SMILES | NS1 inh | Shiga toxin inh | FBPA Giardia inh | CHX counter | LmPK inhibitor | Flu NS1 inh | others
O=S(=O)(c1ccccc1)N1CCC2(CC1)CN(c1ccncc1)C2 | / | / | 0% | / | / | /
COc1ccc(S(=O)(=O)n2nc(OC(=O)c3c(-c4ccccc4Cl)noc3C)cc2N)cc1 | 10µM* | -6 | -17% | 7 | 1% | -1
Cc1ccc(NC(=O)c2cccnc2C(=O)O)nc1 | 7% | 4 | ? | -3 | 3% | /
CC1(C)Cc2c(c(N3CCOCC3)nc3sc(-c4ccc(C(=O)O)o4)c(N)c23)CO1 | ? | 9 | ? | -1 | 4% | 12
Cc1[nH]c2ccc(-c3nnc(SCC(=O)NCc4ccco4)n3Cc3ccccc3)cc2c1C | 3.5µM* | 9 | -1% | 8 | 7% | -12
COC(=O)C1=C(C)NC2=C(C(=O)CCC2)C1c1cn(Cc2ccc(Cl)cc2Cl)nc1-c1ccccc1 (centres undefined) | 13µM* | -2 | 0% | 11 | 1% | 13
Cc1cc(C)cc(N2C(=O)NC(=O)/C(=C\c3cccn3-c3ccc(Cl)cc3)C2=O)c1 | 1µM* | 14 | 8% | 11 | 1% | 0
Cc1c(C)n(-c2ccccc2)c2ncnc(NCCN(C)C)c12 | 0% | -16 | 10% | -3 | 0% | /
COc1ccc(OCC(=O)Nc2ccc(N3CCN(C(=O)c4ccccc4)CC3)c(Cl)c2)cc1 | -25% | -2 | / | 9 | -1% | /
OCc1ccnc2c(O)cccc12 | 8.9µM* | 21 | -7%[12.9 µM] | 4 | -6% | -36
CN1[C@H](Cc2ccccc2)C=C[C@]1(C)C(=O)NCC1CC1 | / | / | -24% | / | / | /
CCc1nc(SCC(=O)Nc2ccc(Br)cn2)n[nH]1 | -7% | -34 | / | 2 | -12% | /
COc1ccc(Oc2nc(C)cc(C)c2C#N)cc1 | ? | -6 | 1% | -6 | 2% | -1
Cc1cc2nnc(SCC(=O)Nc3cc(S(=O)(=O)N4CCOCC4)ccc3Cl)n2c2ccccc12 | 10µM* | -7 | 8% | -1 | -4% | 19
NC(=O)NC(=O)COC(=O)c1ccc(Cl)c(S(=O)(=O)N(Cc2ccccc2)c2ccc(Cl)cc2)c1 | 11µM* | 5 | -3% | -4 | 1% | -20
CSc1cccc(NC(=O)C(=O)NCc2ccccc2)c1 | 4% | 5 | 2% | -1 | 5% | /
COc1ccc(CN(C)CC(=O)Nc2cccc(S(N)(=O)=O)c2)c(OC)c1OC | -2% | -5 | ? | -2 | 1% | /
CCCn1c(CCNc2nc(-c3ccc(Cl)c([N+](=O)[O-])c3)cs2)nc2cc(Cl)c(Cl)cc21 | 8.9µM* | 4 | ? | 4 | 0% | 37 | PR8 titer=8
Cc1cc(C)cc(N(C(=O)CNS(=O)(=O)c2ccccc2)C(C(=O)NCc2ccccc2)c2ccc(C)o2)c1 (centres undefined) | 10µM* | 6 | -4% | 5 | 1% | -1
Cc1nn(-c2ccccc2)c2c1C(c1ccc([N+](=O)[O-])cc1)N1C(=N2)C(=O)Nc2ccccc21 (centres undefined) | 10µM* | -13 | -1% | -6 | 0% | 7
Cc1cc2cc(CNC(=O)c3cccs3)ccc2n1C | ? | 56* | -27% | 38* | 6% | 13
O=S(=O)(c1ccccc1)N1CCC[C@@]2(CCN(Cc3cc(C(F)(F)F)cc(C(F)(F)F)c3)C2)C1 | / | / | -2% | / | / | /
NNC(=O)CNC(c1ccccc1)c1cc(Br)ccc1NC(=O)c1cccc(Cl)c1 (centres undefined) | 11µM* | -4 | -1% | -1 | 3% | 15
CCCC(=O)Nc1ccc(Cl)c(NC(=S)NC(=O)c2cc3ccccc3o2)c1 | ? | 7 | -10% | 5 | 1% | 1
C=C1c2cccc(OC)c2O[C@H](C(=O)OCC)[C@@H]1CCC(C)C | / | i | -6%[89.2 µM] | 10 | / | /
SMILES | NS1 inh | Shiga toxin inh | FBPA Giardia inh | CHX counter | LmPK inhibitor | Flu NS1 inh | others
CCN1C(=O)/C(=C/N2CC(C)CC(C)C2)SC1=S (centres undefined) | 6% | -6 | 18% | 6 | 8% | /
COc1ccc(C=C(c2nc3ccccc3s2)c2nc3ccccc3s2)cc1O | 16µM* | + | -15% | 89* | 3% | -12
Cc1noc(/C=C/N(C)C)c1S(=O)(=O)N1CCCC(C(=O)NC(C)c2ccccc2)C1 (centres undefined) | 1.8µM* | 21 | 2% | -3 | 5% | ? | PR8 titer=7.7
COc1ccc(CCNC(=O)COc2ccc3c(C)cc(=O)oc3c2)cc1OC | 8% | -3 | 9% | -4 | -5% | /
CCOC(=O)C1=NN(c2ccccc2C)C2=NC(C)=C(C(=O)OC)C(c3cccc(OC)c3)N12 (centres undefined) | -28% | 4 | -10% | 8 | -1% | /
O=C(Nc1cccc(C(=O)Nc2cc(C(=O)Nc3ccc([S+](=O)([O-])[O-])c4cc([S+](=O)([O-])[O-])cc(SOOO)c34)ccc2F)c1)Nc1cccc(C(=O)Nc2cc(C(=O)Nc3ccc([S+](=O)([O-])[O-])c4cc([S+](=O)([O-])[O-])cc([S+](=O)([O-])[O-])c34)ccc2F)c1 | / | -15 | -14% | -12 | / | /
O=C1CNC(=S)N1CCc1ccc(O)c(O)c1 | ? | 9 | ? | 10 | 4% | 29
CN1C(=O)SC(Nc2cccc3ccccc23)C1=O (centres undefined) | 0% | -8 | -2% | -1 | -1% | /
Cc1cccc(CC(=O)Nc2cc(=O)n(C)c(=O)n2C)c1 | ? | 10 | 6% | 1 | -3% | -7
c1ccc(CCc2cccnc2)nc1 | -4% | / | / | / | / | /
CCc1cccc(C)c1NC(=S)NCc1ccc2c(c1)cc(C)n2C | 14µM* | -8 | -1% | -1 | 1% | -24
CCn1c(C(=O)N2CCC(C(=O)N3CCC4(CC3)OCCO4)CC2)cc2sccc21 | 0% | -3 | 1% | 9 | 2% | /
C/C=C(/C)C(=O)O[C@H]1C(C)=C2C([C@@H]1OC(=O)CCCCCCC)[C@@](C)(OC(C)=O)C[C@@H](OC(=O)CCC)[C@@]1(O)[C@H]2OC(=O)[C@@]1(C)O (some centres undefined) | 8.9µM* | / | -20% | / | / | 36
CN(C)c1ccc(/C=N/NC(=O)CCC(=O)NCc2ccccc2)cc1 | -41% | 1 | 0% | -1 | 0% | /
Cn1cccc1/C=N/N1CCN(c2ccccn2)CC1 | ? | 61* | -26% | 38* | 0% | -22
CC(=O)Nc1ccc(Oc2ncccn2)cc1 | 6% | / | 5% | / | 0% | /
